# Measured values as given in PubChem BioAssay (NCATS).
# Results filed as inconclusive are left out. The source made the active and inactive calls. Unless noted, calls follow the shape of the dose curve; as a rule, active = well fitted curve in the direction sought with a large enough effect; inconclusive = small, poorly fitted or top-dose-only effect, or another doubt; inactive = no such curve, though single readings can be large; an effect the other way counts as inactive or inconclusive.
# Columns and labels:
# [1] = qHTS profiling of the MIPE4 collection as inhibitors of Plasmodium falciparum (3D7) proliferation (AID 743344; call rule not given here;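 also: scaled between DMSO vehicle wells and 0.29 µM artemisinin as full inhibition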); settings: P. falciparum 3D7 in erythrocytes, SYBR Green DNA fluorescence, 72 h; at 28.5 µM unless noted
# In short: (§1)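 Erythrocytes infected with P. falciparum (0.3% parasitemia, 2.5% hematocrit) incubated with compounds 72 h at 37 C, 5% CO2. Lysis with saponin/Triton buffer containing SYBR Green I, overnight at room temperature in the dark; DNA fluorescence (485/535 nm) normalised to 0.29 uM artemisinin and DMSO.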
# [2] = qHTS profiling of the MIPE4 collection as inhibitors of Plasmodium falciparum (DD2) proliferation (AID 743345; call rule not given here); settings: P. falciparum Dd2 in erythrocytes, SYBR Green DNA, 72 h; at 28.5 µM unless noted
# In short: as §1
# [3] = qHTS profiling of the MIPE4 collection as inhibitors of Plasmodium falciparum (DD2) proliferation (Rep 2) (AID 743346; call rule not given here); settings: P. falciparum Dd2 in erythrocytes, SYBR Green DNA, 72 h; at 28.5 µM unless noted
# In short: as §1
# [4] = qHTS profiling of the MIPE4 collection as inhibitors of Plasmodium falciparum (HB3) proliferation (AID 743347; call rule not given here;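 also: plate controls were DMSO vehicle wells for no effect and artemisinin wells for full effect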); settings: P. falciparum HB3 in erythrocytes, SYBR Green DNA, 72 h; at 28.5 µM unless noted
# In short: as §1
# [5] = High-throughput drug toxicity screening in the BPDCN cell line Gen2.2 (AID 1224824; call rule not given here); settings: Gen2.2 BPDCN cells; at 45.8 µM (top of the series) unless noted
# In short: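 CellTiter-Glo luminescence after 48 h compound exposure of Gen2.2 cells; percent activity set with DMSO as 100% and bortezomib (9.2 uM final) as 0%. Cells seeded at 500 per well, RPMI + 10% FBS, 37 °C.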
# [6] = High-throughput drug toxicity screening in the BPDCN cell line Cal-1 (AID 1224825; call rule not given here); settings: Cal-1 BPDCN cell viability, qHTS; at 45.8 µM (top of the series) unless noted
# In short: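 Cal-1 cells, 500 per well in phenol-red-free RPMI with 10% FBS, exposed to compounds for 48 hours at 37C, 5% CO2. Viability read by CellTiter-Glo luminescence; percent activity normalized to DMSO (100%) and 9.2 uM bortezomib final (0%).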
# [7] = qHTS assay for measurement of the activity of small molecule inhibitors on Zika virus induced Caspase-3 activity in human astrocytoma cells (AID 1224859);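 also: plate controls were ZIKV-infected untreated cells for no effect and uninfected cells for full effect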
# In short: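 SNB-19 astrocytoma cells, 250/well, pretreated 1 h with compounds, then Zika virus at 2 FFU/cell for 6 h at 37 C; Caspase-Glo 3/7 luminescence after 30 min; percent inhibition normalised to uninfected and infected controls.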
# [8] = qHTS Screen of the MIPE 4.0 Collection Against Ewings Sarcoma (RDES) (AID 1259252); also: nearly all actives have a fitted effect of over 35% in size; also: potency is read from the fitted curve at half-maximal effect
# In short: (§2)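 Viability screen: 48 h incubation at 37C, 95% humidity, 5% CO2 with serially titrated compound, followed by CellTiter-Glo readout.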
# [9] = qHTS Screen of the MIPE 4.0 Collection Against Ewings Sarcoma (TC71) (AID 1259253); also: nearly all actives have a fitted effect of over 40% in size; also: potency is read from the fitted curve at half-maximal effect
# In short: as §2
# [10] = qHTS Screen of the MIPE 4.0 Collection Against Ewings Sarcoma (EW8) (AID 1259255); also: nearly all actives have a fitted effect of over 35% in size; also: potency is read from the fitted curve at half-maximal effect;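 as to viability: 100% = DMSO-treated cells and 0% = medium-only wells without cells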
# In short: as §2
# [11] = qHTS Screen of the MIPE 4.0 Collection Against Ewings Sarcoma (TC32) (AID 1259256); also: nearly all actives have a fitted effect of over 45% in size; also: potency is read from the fitted curve at half-maximal effect
# In short: as §2
# [12] = P-glycoprotein substrates identified in KB-8-5-11 adenocarcinoma cell line, qHTS therapeutic library screen (AID 1346987); also: nearly all actives have a fitted effect of over 65% in size; also: potency is read from the fitted curve at half-maximal effect
# In short: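 Steps: plate 500 KB-8-5-11 cells/well in DMEM + 10% FCS (colchicine removed); pin compounds in dose-response; incubate 72 h, 37 degree C, 5% CO2; add CellTiter-Glo, 5 min; read luminescence.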
# [13] = qHTS assay for measurement of the activity of small molecule inhibitors on Zika virus induced Caspase-3 activity in human iPSC derived neural progenitor cells (hNPCs) (AID 1224857); also: potency is read from the fitted curve at half-maximal effect; nearly all actives have a fitted effect of over 65% in size
# In short: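 Human iPSC-derived neural progenitor cells pretreated 1 hr with compounds, then infected with Zika virus (2 FFU/cell) for 6 hours at 37 C. Caspase-3/7 measured by Caspase-Glo luminescence; % inhibition calculated from induction scaled to uninfected (0%) and infected (100%) wells.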
# [14] = Identifying Small Molecule Inhibitors of Pancreatic Cancer Stem Cells (Panc1, Adherent) (AID 1259362); settings: Potency: viability;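 also: compound exposure lasted 48 h before the viability read; plate controls were DMSO-treated cells for no effect and cell-free media wells for full effect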
# In short: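 After a 4 h attachment period, compounds were pinned into wells and cultures held 48 h under standard incubator conditions. Viability was then measured as CellTiter-Glo luminescence following 10 min at room temperature.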
# [15] = Identifying Small Molecule Inhibitors of Pancreatic Cancer Stem Cells (SN12C, Adherent) (AID 1259358);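 also: potency is read from the fitted curve at half-maximal effect; cell survival measured after 48 h of compound exposure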
# In short: (§3)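 Monolayer and spheroid cultures are compared. Spheroids form over 14 days in stem cell medium on hydrogel-coated low-attachment plates, then are exposed to compound for 48 h before CellTiter-Glo luminescence.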
# [16] = Identifying Small Molecule Inhibitors of Pancreatic Cancer Stem Cells (A278, Adherent) (AID 1259361);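 also: viability read after 48 h compound exposure; nearly all actives have a fitted effect of over 35% in size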
# In short: as §3
# [17] = P-glycoprotein substrates identified in KB-3-1 adenocarcinoma cell line, qHTS therapeutic library screen (AID 1346986); also: nearly all actives have a fitted effect of over 60% in size
# In short: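 KB-3-1 parental and colchicine-selected P-gp-overexpressing KB-8-5-11 cells (colchicine omitted during assay), 500 cells/well, dosed in dose-response for 72 h at 37 °C; CellTiter-Glo luminescence. Cytotoxic: curve class -1.1 to -2.4, max response >50%, AC50 < 10 uM.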
compound,measurement,setting,value
CS(=O)(=O)N(Cc1ccco1)CC(O)Cn1c2ccccc2c2ccccc21 (stereo unspecified),"parasite growth, % of DMSO control",[1],34.3%
same,"parasite growth remaining, % of DMSO control (lower = more inhibition)",[2],12.4%
same,"parasite growth, % of control (lower = inhibition)",[3],58.2%
same,"growth, % of control",[4],16.4%
same,"cell viability, % of control (lower = more cytotoxic)",[5],75.4%
same,viability (% of control),[6],65.5%
same,Potency,[7],inactive
Cc1ccc(C(=O)Nc2cccc(C(F)(F)F)c2)cc1Nc1nc(-c2cccnc2)nc2c1cnn2C,"parasite growth, % of DMSO control",[1],7.71%
same,"parasite growth remaining, % of DMSO control (lower = more inhibition)",[2],12%
same,"parasite growth, % of control (lower = inhibition)",[3],27.1%
same,"growth, % of control",[4],10.4%
same,"cell viability, % of control (lower = more cytotoxic)",[5],6.02%
same,viability (% of control),[6],3.12%
same,Potency,[7],inactive
same,Potency,[8],14.8 µM (active)
same,Potency,[9],18.7 µM (active)
same,Potency,[10],13.2 µM (active)
same,Potency,[11],13.2 µM (active)
same,Potency,[12],inactive
CC1(C)CCC2=C(O1)c1ccccc1C(=O)C2=O,"parasite growth, % of DMSO control",[1],22.8%
same,"parasite growth remaining, % of DMSO control (lower = more inhibition)",[2],71%
same,"parasite growth, % of control (lower = inhibition)",[3],21.7%
same,"growth, % of control",[4],20.3%
same,"cell viability, % of control (lower = more cytotoxic)",[5],4.24%
same,viability (% of control),[6],4.06%
same,Potency,[7],inactive
same,Potency,[8],26.4 µM (active)
same,Potency,[9],26.4 µM (active)
same,Potency,[10],23.5 µM (active)
same,Potency,[12],inactive
O=C(Nc1ccccc1-c1cn2c(CN3CCNCC3)csc2n1)c1cnc2ccccc2n1,"parasite growth, % of DMSO control",[1],5.22%
same,"parasite growth remaining, % of DMSO control (lower = more inhibition)",[2],5.73%
same,"parasite growth, % of control (lower = inhibition)",[3],12.5%
same,"growth, % of control",[4],3.22%
same,"cell viability, % of control (lower = more cytotoxic)",[5],2.56%
same,viability (% of control),[6],1.48%
same,Potency,[13],18.7 µM (active)
same,Potency,[9],23.5 µM (active)
same,Potency,[14],inactive
same,Potency,[12],26.4 µM (active)
CO[C@H]1C=CC=C(C)C(=O)NC2=CC(=O)C(NCCN(C)C)=C(C[C@@H](C)C[C@H](OC)[C@@H](O)[C@@H](C)C=C(C)[C@@H]1OC(N)=O)C2=O,"parasite growth, % of DMSO control",[1],5.12%
same,"parasite growth remaining, % of DMSO control (lower = more inhibition)",[2],6.82%
same,"parasite growth, % of control (lower = inhibition)",[3],6.75%
same,"growth, % of control",[4],6.65%
same,"cell viability, % of control (lower = more cytotoxic)",[5],4.49%
same,viability (% of control),[6],3.52%
same,Potency,[7],inactive
same,Potency,[8],0.235 µM (active)
same,Potency,[9],0.235 µM (active)
same,Potency,[10],0.235 µM (active)
same,Potency,[11],0.0469 µM (active)
same,Potency,[15],0.0935 µM (active)
same,IC50 (viability decrease),[16],0.0059 µM (active)
same,Potency,[12],7.43 µM (active)
Nc1nc(F)nc2c1ncn2[C@@H]1O[C@H](COP(=O)(O)O)[C@@H](O)[C@H]1O,"parasite growth, % of DMSO control",[1],27.2%
same,"parasite growth remaining, % of DMSO control (lower = more inhibition)",[2],19.9%
same,"parasite growth, % of control (lower = inhibition)",[3],10.9%
same,"growth, % of control",[4],8.49%
same,"cell viability, % of control (lower = more cytotoxic)",[5],97.6%
same,viability (% of control),[6],12.5%
same,Potency,[7],inactive
same,Potency,[8],11.8 µM (active)
same,Potency,[9],14.8 µM (active)
same,Potency,[10],14.8 µM (active)
same,Potency,[11],16.6 µM (active)
same,Potency,[17],inactive
same,Potency,[12],inactive
O=C1C[C@@H](c2ccc(O)cc2)Oc2cc(O)cc(O)c21,"parasite growth, % of DMSO control",[1],20%
same,"cell viability, % of control (lower = more cytotoxic)",[5],70.3%
same,viability (% of control),[6],103%
same,Potency,[13],18.7 µM (active)
same,Potency,[9],inactive
same,Potency,[10],13.2 µM (active)
same,Potency,[11],inactive
same,Potency,[12],inactive
CN(C)c1cc(NC(=O)CNC(C)(C)C)c(O)c2c1C[C@@H]1C[C@H]3[C@H](N(C)C)C(=O)C(C(N)=O)=C(O)[C@@]3(O)C(=O)C1=C2O,"parasite growth remaining, % of DMSO control (lower = more inhibition)",[2],90.5%
same,"parasite growth, % of control (lower = inhibition)",[3],106%
same,"growth, % of control",[4],98.7%
same,"cell viability, % of control (lower = more cytotoxic)",[5],142%
same,viability (% of control),[6],97.2%
same,Potency,[7],inactive
same,Potency,[8],inactive
same,Potency,[9],inactive
same,Potency,[10],inactive
same,Potency,[11],inactive
same,Potency,[12],inactive
